Test results published in PubChem BioAssay (EPA / NIEHS).
Records with an inconclusive call do not appear. Active and inactive are the calls of the source. How the source made its calls, unless noted: active means hit-call score of the fitted dose curve at least 0.9, where 1 is the maximum; inactive means score below 0.9.

How the values were obtained:
[1] = ATG_M_06_TRANS: Attagene TRANS-FACTORIAL HepG2 Assay for M06 Transcription Factor (Internal Marker) (AID 2282983; active means hit-call score of the fitted dose curve at least 0.9, where 1 is the maximum;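 further: reporter transcript level by RT-PCR then capillary electrophoresis fluorescence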); settings: HepG2 Attagene TRANS M06 internal marker reporter
Outline: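 Background control endpoint: reporter mRNA from transiently transfected HepG2 after 24 h dosing, detected by RT-PCR with capillary electrophoresis fluorescence. Analysed for gain versus DMSO.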

[2] = target: Nuclear receptor subfamily 4 group A member 2 (Homo sapiens) (UniProt P43354); assay: ATG_NURR1_TRANS: Attagene TRANS-FACTORIAL HepG2 Assay for human Nuclear Receptor Related Protein 1 (NURR1) (AID 2282985; active means hit-call score of the fitted dose curve at least 0.9, where 1 is the maximum); settings: HepG2 Attagene TRANS reporter, mRNA readout
Outline: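 Reporter transcript induction, measured by RT-PCR with fluorescent labelling, HpaI digestion and capillary electrophoresis, after 24 hr dosing of human HepG2 cells transiently expressing an exogenous NR-Gal4 fusion with GAL4-UAS-driven reporters; DMSO as baseline.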

[3] = target: Nuclear respiratory factor 1 (Homo sapiens) (UniProt Q16656); assay: ATG_NRF1_CIS: Attagene CIS-FACTORIAL HepG2 Assay for human Nuclear Respiratory Factor 1 (NRF1) Orphan Gene (AID 2282987); settings: HepG2 NRF1 cis-element reporter, Attagene multiplex; actives raise or lower the signal
Outline: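 HepG2 cells transiently transfected with multiple reporter transcription units under cis-regulatory promoter control, so endogenous transcription-factor activity is read. After 24 h compound exposure, reporter mRNA quantified by RT-PCR, fluorescent labelling, HpaI digestion and capillary electrophoresis; bidirectional fitting versus DMSO.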

[4] = ATG_NFI_CIS: Attagene CIS-FACTORIAL HepG2 Assay for human Nuclear Factor I (NFI) (AID 2282989); settings: HepG2 cis-regulatory reporter, NFI response element transcription; actives raise or lower the signal
Outline: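 Transfected HepG2 liver cells, exposed 24 h, supplied total RNA for oligo(dT) reverse transcription and reporter-specific PCR. Labelled, HpaI-cut fragments were sized by capillary electrophoresis; DMSO set the baseline for bidirectional fitting.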

[5] = ATG_NRF2_ARE_CIS: Attagene CIS-FACTORIAL HepG2 Assay for human Nuclear Factor Erythroid 2 Related Factor 2 (NFR2) response to Antioxidant Response Elements (ARE) (AID 2282992); settings: HepG2 Attagene ARE/NRF2 reporter, transcription factor activity; actives raise or lower the signal;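 on AC50: reporter mRNA level measured by RT-PCR and capillary electrophoresis fluorescence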
Outline: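 Using transiently transfected HepG2 cells exposed for 24 h, reporter mRNA levels were determined by RT-PCR with fluorescent primer extension and capillary electrophoresis, analysed for gain or loss of signal against DMSO.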

[6] = ATG_Oct_MLP_CIS: Attagene CIS-FACTORIAL HepG2 Assay for human Octamer-Binding Transcription Factor (Oct) (AID 2282993); settings: HepG2 Attagene cis-factorial Oct reporter, mRNA; actives raise or lower the signal
Outline: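 Using HepG2 cells bearing transfected cis-reporter constructs, mRNA induction was read after 24 h by fluorescent RT-PCR and capillary electrophoresis, with DMSO defining baseline for gain- or loss-of-signal fits.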

[7] = target: Cellular tumor antigen p53 (Homo sapiens) (UniProt P04637); assay: ATG_p53_CIS: Attagene CIS-FACTORIAL HepG2 Assay for human p53 Transcription Factor (AID 2282994); settings: HepG2 p53 cis-element reporter, Attagene mRNA; actives raise or lower the signal
Outline: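 In HepG2 cells, reporter transcription units under cis-regulatory promoters were transiently introduced. Following 24 h treatment, RNA was processed to labelled, digested cDNA fragments read by capillary electrophoresis; fitting was bidirectional versus DMSO.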

[8] = BSK_3C_TissueFactor: BioMAP Diversity Plus: 3C Assay for Tissue Factor Biomarker Activity (AID 2282997); settings: BioMAP 3C HUVEC, tissue factor biomarker readout; actives raise or lower the signal
Outline: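 After a 24 h chemical exposure of primary human umbilical vein endothelial cells, Tissue Factor levels were quantified by ELISA.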

[9] = BSK_3C_uPAR: BioMAP Diversity Plus: 3C Assay for Urokinase-type plasminogen activator receptor (uPAR) Biomarker Activity (AID 2282998); settings: BioMAP 3C HUVEC, uPAR biomarker ELISA; actives raise or lower the signal
Outline: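 In this endothelial cell-based assay, human umbilical vein primary cells were treated with chemicals and harvested at 24 h. uPAR was quantified using ELISA, with gains or losses fitted relative to DMSO controls.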

[10] = BSK_3C_VCAM1: BioMAP Diversity Plus: 3C Assay for Vascular cell adhesion molecule 1 (VCAM1) Biomarker Activity (AID 2282999); settings: BioMAP 3C HUVEC, VCAM1 ELISA, cytokine-stimulated; actives raise or lower the signal
Outline: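 Activity fitted in both directions relative to DMSO, with ELISA measurement of the surface marker on primary HUVEC (3C) at 24 h post-treatment; parallel SRB staining (0.1% SRB, TCA-fixed, 560 nm) flagged overt cytotoxicity.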

[11] = read-out: Intercellular Adhesion Molecule 1 (ICAM1), ICAM1 (gene 3383); assay: BSK_3C_ICAM1: BioMAP Diversity Plus: 3C Assay for Intercellular Adhesion Molecule 1 (ICAM1) Biomarker Activity (AID 2283003); settings: primary human endothelial cells (HUVEC); actives raise or lower the signal
Outline: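 Chemicals are dosed onto primary human umbilical vein endothelium (3C system). After 24 h, ICAM-1 is measured by ELISA, and responses are fitted bidirectionally relative to DMSO.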

[12] = ATG_M_32_TRANS: Attagene TRANS-FACTORIAL HepG2 Assay for M32 Transcription Factor (Internal Marker) (AID 2282984; active means hit-call score of the fitted dose curve at least 0.9, where 1 is the maximum;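 further: transcript level of a background control reporter unit measured by RT-PCR and capillary electrophoresis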); settings: HepG2 Attagene TRANS M32 internal marker reporter
Outline: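 Internal background reporter in transfected HepG2: after 24 h chemical exposure, RNA reverse-transcribed, reporter cDNA amplified, fluorescently labelled and HpaI-cut, then sized by capillary electrophoresis. Gain of signal fitted against DMSO control.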

[13] = target: Transcriptional activator Myb (Homo sapiens) (UniProt P10242); assay: ATG_Myb_CIS: Attagene CIS-FACTORIAL HepG2 Assay for human Myeloblastosis (Myb) Proto-Oncogene Transcription Factor (AID 2282986); settings: HepG2 Attagene CIS-FACTORIAL Myb reporter transcription; actives raise or lower the signal
Outline: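 HepG2 cells were transiently transfected with cis-regulated multiple reporter transcription units reflecting endogenous Myb activity, then exposed to compound for 24 hours. Reporter mRNA was measured by RT-PCR with capillary electrophoresis; bidirectional fitting versus DMSO baseline.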

[14] = target: Myc proto-oncogene protein (Homo sapiens) (UniProt P01106); assay: ATG_Myc_CIS: Attagene CIS-FACTORIAL HepG2 Assay for human Myelocytomatosis (Myc) Proto-Oncogene Transcription Factor (AID 2282990); settings: HepG2, Attagene cis-reporter transcription factor activity; actives raise or lower the signal
Outline: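 After 24 h chemical treatment of HepG2 cells carrying multiplexed cis-regulated reporter constructs, reporter transcripts quantified by RT-PCR and capillary electrophoresis of fluorescent fragments. Gain or loss fitted against DMSO baseline.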

[15] = ATG_NF_kB_CIS: Attagene CIS-FACTORIAL HepG2 Assay for human Nuclear Factor Kappa B (NF-kB) (AID 2282991); settings: HepG2 Attagene cis-factorial NF-kB reporter mRNA; actives raise or lower the signal
Outline: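 HepG2 cells transiently transfected with multiplexed cis-element reporter units measuring endogenous transcription factor activity; reporter mRNA read 24 h after dosing by RT-PCR, fluorescent labelling, HpaI digestion and capillary electrophoresis. Bidirectional fit against DMSO baseline.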

[16] = target: human Peroxisome Proliferator-activated Receptor alpha (PPARa), PPARA (gene 5465) (UniProt Q07869); assay: ATG_PPARa_TRANS: Attagene TRANS-FACTORIAL HepG2 Assay for human Peroxisome Proliferator-activated Receptor alpha (PPARa) (AID 2283001; active means hit-call score of the fitted dose curve at least 0.9, where 1 is the maximum)
Outline: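 Reporter transcripts quantified by RT-PCR plus capillary electrophoresis after 24 h treatment, fitted upward relative to DMSO. Cells: human HepG2 transiently carrying multiple GAL4-UAS reporter units driven by NR-Gal4 chimeras.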

[17] = target: human Retinoic Acid Receptor beta (RARb), RARB (gene 5915) (UniProt P10826); assay: ATG_RARb_TRANS: Attagene TRANS-FACTORIAL HepG2 Assay for human Retinoic Acid Receptor beta (AID 2283004; active means hit-call score of the fitted dose curve at least 0.9, where 1 is the maximum)
Outline: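 Transient transfection of HepG2 with multiple reporter units → chemical dosing, 24 h → total RNA isolation → RT with oligo(dT) → reporter-specific PCR, 6-FAM primer extension, HpaI digest → capillary electrophoresis. Positive direction vs DMSO control.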

[18] = BSK_4H_Eotaxin3: BioMAP Diversity Plus: 4H Assay for Eotaxin 3 Biomarker Activity (AID 2283000); settings: primary human endothelial cells (HUVEC); actives raise or lower the signal;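 on outcome: CCL26 protein level quantified by ELISA in parallel with SRB cytotoxicity check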
Outline: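 Chemicals were added to human umbilical vein endothelium cultures, and Eotaxin-3 was quantified by ELISA at 24 h. Values were derived by bidirectional fitting with DMSO serving as negative control and activity baseline.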

[19] = target: human Peroxisome Proliferator-activated Receptor delta (PPARd), PPARD (gene 5467) (UniProt Q03181); assay: ATG_PPARd_TRANS: Attagene TRANS-FACTORIAL HepG2 Assay for human Peroxisome Proliferator-activated Receptor delta (PPARd) (AID 2283002; active means hit-call score of the fitted dose curve at least 0.9, where 1 is the maximum)
Outline: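 Read-out is induced reporter mRNA, quantified by RT-PCR with fluorescent labelling and capillary electrophoresis after 24 h dosing. Cells are HepG2 transiently carrying multiple GAL4-UAS reporter units driven by exogenous NR-GAL4 chimeras; DMSO serves as baseline.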

Sequence of Nuclear receptor subfamily 4 group A member 2 (Homo sapiens) (P43354 whole entry, looked up, the tested form may be a part): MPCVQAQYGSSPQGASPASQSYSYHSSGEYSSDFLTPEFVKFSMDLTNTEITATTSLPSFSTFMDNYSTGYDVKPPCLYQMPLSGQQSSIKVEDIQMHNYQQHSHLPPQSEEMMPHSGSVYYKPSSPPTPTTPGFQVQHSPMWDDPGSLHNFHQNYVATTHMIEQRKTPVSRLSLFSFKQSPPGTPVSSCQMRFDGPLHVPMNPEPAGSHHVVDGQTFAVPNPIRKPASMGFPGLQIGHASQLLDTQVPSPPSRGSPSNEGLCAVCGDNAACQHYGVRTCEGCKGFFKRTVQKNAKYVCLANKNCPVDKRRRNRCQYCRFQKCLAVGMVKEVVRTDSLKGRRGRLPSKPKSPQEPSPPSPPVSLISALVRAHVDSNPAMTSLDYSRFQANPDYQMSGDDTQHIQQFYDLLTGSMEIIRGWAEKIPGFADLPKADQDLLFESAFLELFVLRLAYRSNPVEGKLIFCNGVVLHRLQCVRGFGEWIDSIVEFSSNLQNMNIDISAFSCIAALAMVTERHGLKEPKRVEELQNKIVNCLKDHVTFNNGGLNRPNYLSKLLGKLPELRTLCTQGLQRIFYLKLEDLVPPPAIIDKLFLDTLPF
Sequence of Cellular tumor antigen p53 (Homo sapiens) (P04637 whole entry, looked up, the tested form may be a part): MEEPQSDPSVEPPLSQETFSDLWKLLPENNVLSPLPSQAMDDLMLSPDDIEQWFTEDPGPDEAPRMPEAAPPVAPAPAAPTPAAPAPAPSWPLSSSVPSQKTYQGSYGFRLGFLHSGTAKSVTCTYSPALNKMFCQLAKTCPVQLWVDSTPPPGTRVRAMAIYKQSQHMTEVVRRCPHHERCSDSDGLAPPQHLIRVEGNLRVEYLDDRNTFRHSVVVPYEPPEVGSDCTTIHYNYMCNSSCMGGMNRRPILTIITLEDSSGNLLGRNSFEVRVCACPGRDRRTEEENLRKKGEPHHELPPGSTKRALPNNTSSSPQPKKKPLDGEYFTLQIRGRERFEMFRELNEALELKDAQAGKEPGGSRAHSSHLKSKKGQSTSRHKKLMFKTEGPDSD
Sequence of human Retinoic Acid Receptor beta (RARb), RARB (gene 5915) (P10826 whole entry, looked up): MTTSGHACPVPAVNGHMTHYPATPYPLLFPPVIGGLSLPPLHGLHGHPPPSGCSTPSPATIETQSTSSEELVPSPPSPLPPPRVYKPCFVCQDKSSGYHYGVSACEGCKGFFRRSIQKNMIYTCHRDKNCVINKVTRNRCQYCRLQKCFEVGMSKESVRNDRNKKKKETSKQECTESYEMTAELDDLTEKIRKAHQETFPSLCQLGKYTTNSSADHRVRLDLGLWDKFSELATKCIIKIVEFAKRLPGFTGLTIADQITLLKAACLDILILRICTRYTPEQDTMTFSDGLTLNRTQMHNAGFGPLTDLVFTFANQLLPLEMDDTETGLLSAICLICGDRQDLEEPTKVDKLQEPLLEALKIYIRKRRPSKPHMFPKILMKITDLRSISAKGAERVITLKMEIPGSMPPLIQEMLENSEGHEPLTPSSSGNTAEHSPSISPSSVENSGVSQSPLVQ
Sequence of Nuclear respiratory factor 1 (Homo sapiens) (Q16656 whole entry, looked up): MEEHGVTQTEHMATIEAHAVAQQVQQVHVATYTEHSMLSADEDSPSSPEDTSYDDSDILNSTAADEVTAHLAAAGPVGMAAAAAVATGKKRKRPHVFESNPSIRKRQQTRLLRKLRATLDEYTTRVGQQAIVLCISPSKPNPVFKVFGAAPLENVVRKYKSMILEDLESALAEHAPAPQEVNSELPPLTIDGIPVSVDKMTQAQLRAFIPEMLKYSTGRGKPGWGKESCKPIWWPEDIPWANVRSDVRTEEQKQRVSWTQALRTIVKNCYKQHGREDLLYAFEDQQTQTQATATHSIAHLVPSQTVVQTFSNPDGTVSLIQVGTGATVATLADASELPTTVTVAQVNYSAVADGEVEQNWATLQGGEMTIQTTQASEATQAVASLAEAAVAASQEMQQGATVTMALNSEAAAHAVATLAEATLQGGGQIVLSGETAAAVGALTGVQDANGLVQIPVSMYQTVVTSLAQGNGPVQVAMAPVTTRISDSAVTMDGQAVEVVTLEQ
Sequence of Myc proto-oncogene protein (Homo sapiens) (P01106 whole entry, looked up, the tested form may be a part): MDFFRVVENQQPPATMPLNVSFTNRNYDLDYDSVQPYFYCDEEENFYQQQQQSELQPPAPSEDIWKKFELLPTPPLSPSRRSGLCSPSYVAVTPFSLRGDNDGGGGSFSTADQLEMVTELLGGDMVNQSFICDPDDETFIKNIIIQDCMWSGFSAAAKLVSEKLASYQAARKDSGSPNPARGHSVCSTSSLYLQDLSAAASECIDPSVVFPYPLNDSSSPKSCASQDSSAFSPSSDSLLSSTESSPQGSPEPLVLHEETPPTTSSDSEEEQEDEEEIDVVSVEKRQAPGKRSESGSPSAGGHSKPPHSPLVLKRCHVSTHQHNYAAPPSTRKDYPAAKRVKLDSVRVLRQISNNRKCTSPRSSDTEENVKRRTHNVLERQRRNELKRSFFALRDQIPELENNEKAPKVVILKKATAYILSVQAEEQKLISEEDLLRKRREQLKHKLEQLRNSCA
Sequence of human Peroxisome Proliferator-activated Receptor alpha (PPARa), PPARA (gene 5465) (Q07869 whole entry, looked up, the tested form may be a part): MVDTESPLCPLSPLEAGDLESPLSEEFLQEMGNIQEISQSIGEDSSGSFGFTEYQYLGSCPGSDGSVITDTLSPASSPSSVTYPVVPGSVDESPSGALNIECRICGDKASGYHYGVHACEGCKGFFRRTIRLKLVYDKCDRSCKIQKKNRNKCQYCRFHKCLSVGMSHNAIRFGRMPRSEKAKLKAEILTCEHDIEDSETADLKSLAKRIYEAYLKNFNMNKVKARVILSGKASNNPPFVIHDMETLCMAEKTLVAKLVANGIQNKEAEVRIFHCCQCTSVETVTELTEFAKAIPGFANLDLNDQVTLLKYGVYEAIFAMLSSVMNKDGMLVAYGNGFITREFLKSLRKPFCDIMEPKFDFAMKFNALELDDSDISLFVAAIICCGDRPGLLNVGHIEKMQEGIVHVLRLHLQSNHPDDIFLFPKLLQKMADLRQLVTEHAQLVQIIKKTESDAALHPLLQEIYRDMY
Sequence of Transcriptional activator Myb (Homo sapiens) (P10242 whole entry, looked up): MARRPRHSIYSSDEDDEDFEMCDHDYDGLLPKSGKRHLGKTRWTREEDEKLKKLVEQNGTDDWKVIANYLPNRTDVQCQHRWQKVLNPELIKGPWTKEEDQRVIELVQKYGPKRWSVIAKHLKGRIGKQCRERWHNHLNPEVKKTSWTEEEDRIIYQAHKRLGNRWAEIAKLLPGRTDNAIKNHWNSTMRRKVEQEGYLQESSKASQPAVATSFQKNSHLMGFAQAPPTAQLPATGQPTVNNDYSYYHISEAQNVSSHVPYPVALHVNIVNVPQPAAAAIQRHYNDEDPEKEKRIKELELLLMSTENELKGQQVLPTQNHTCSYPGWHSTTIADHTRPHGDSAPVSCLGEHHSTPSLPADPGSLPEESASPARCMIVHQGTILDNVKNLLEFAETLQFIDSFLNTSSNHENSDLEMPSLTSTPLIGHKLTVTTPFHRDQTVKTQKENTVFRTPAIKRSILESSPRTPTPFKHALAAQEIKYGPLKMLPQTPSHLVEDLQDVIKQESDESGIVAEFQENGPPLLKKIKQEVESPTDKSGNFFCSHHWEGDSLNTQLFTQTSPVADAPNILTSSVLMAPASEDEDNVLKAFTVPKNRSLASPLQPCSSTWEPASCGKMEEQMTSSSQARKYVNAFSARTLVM
Sequence of human Peroxisome Proliferator-activated Receptor delta (PPARd), PPARD (gene 5467) (Q03181 whole entry, looked up, the tested form may be a part): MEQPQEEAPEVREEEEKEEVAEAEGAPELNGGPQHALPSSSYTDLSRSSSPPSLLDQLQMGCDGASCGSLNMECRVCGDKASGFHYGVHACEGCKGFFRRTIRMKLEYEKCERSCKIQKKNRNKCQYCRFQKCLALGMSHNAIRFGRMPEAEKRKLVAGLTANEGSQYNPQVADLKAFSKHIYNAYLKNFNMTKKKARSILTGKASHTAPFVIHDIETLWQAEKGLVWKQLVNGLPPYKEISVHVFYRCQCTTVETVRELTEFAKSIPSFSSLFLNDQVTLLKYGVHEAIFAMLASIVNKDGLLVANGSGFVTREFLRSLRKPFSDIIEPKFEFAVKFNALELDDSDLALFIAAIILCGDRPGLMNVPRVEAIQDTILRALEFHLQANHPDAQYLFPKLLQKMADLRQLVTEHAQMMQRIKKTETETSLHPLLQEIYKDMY

In the case of ClC1(Cl)C2(Cl)C3(Cl)C4(Cl)C(Cl)(Cl)C5(Cl)C3(Cl)C1(Cl)C5(Cl)C24Cl (stereo unspecified), the outcome [1] is reported as “inactive”, the outcome [2] is reported as “inactive” and the outcome [3] is reported as “inactive”. For the same compound, the outcome [4] was “inactive”, the outcome [5] was “inactive” and the outcome [6] was “inactive”. The outcome [7] was “inactive”, the outcome [8] was “inactive” and the outcome [9] was “inactive”. For the same compound, the outcome [10] was “inactive” and the outcome [11] was “inactive”.
In the case of Cl/C=C\C[N+]12CN3CN(CN(C3)C1)C2, the outcome [12] is reported as “inactive”, the outcome [2] is reported as “inactive” and the outcome [13] is reported as “inactive”. The outcome [4] was “inactive”, the outcome [14] was “inactive” and the AC50 [15] was 53.6 µM (active). For the same compound, the AC50 [5] was 160 µM (active), the outcome [6] was “inactive” and the AC50 [7] was 173 µM (active).
For CNC(=O)O/N=C/C(C)(C)S(C)=O (stereo unspecified), the outcome [1] was “inactive”, the outcome [13] was “inactive” and the outcome [4] was “inactive”. The outcome [14] was “inactive”, the outcome [15] was “inactive” and the AC50 [5] was 55.1 µM (active). For the same compound, the outcome [6] was “inactive”, the outcome [7] was “inactive” and the outcome [16] was “inactive”. The outcome [17] was “inactive”.
In the case of COP(=S)(OC)Oc1ccc(S(=O)(=O)N(C)C)cc1, the outcome [1] is reported as “inactive”, the outcome [3] is reported as “inactive” and the outcome [4] is reported as “inactive”. The outcome [14] was “inactive”, the AC50 [5] was 35.2 µM (active) and the outcome [6] was “inactive”. The outcome [7] was “inactive”, the outcome [8] was “inactive” and the outcome [9] was “inactive”. For the same compound, the outcome [18] was “inactive”, the outcome [16] was “inactive” and the outcome [11] was “inactive”.
In the case of CC(C)OC(=O)Nc1ccccc1, the outcome [1] is reported as “inactive”, the outcome [13] is reported as “inactive” and the outcome [4] is reported as “inactive”. The outcome [15] was “inactive”, the outcome [5] was “inactive” and the outcome [6] was “inactive”. The outcome [7] was “inactive” and the outcome [17] was “inactive”.
In the case of C(=NC1CCCCC1)=NC1CCCCC1, the outcome [1] is reported as “inactive”, the outcome [13] is reported as “inactive” and the outcome [3] is reported as “inactive”. For the same compound, the outcome [4] was “inactive”, the outcome [14] was “inactive” and the outcome [15] was “inactive”. The outcome [5] was “inactive”, the AC50 [6] was 5.24 µM (active) and the outcome [7] was “inactive”. The AC50 [8] was 34 µM (active), the AC50 [9] was 9.69 µM (active) and the AC50 [18] was 6.27 µM (active). For the same compound, the AC50 [11] was 29.6 µM (active).
In the case of O=[N+]([O-])c1ccc(O)c([N+](=O)[O-])c1, the outcome [1] is reported as “inactive”, the outcome [13] is reported as “inactive” and the outcome [3] is reported as “inactive”. For the same compound, the outcome [4] was “inactive”, the outcome [14] was “inactive” and the outcome [15] was “inactive”. For the same compound, the outcome [5] was “inactive”, the outcome [6] was “inactive” and the outcome [7] was “inactive”. The outcome [8] was “inactive”, the outcome [9] was “inactive” and the outcome [10] was “inactive”. The outcome [11] was “inactive” and the outcome [17] was “inactive”.
With CCC1(c2ccc(N)cc2)CCC(=O)NC1=O (stereo unspecified) the outcome [1] was “inactive”, the outcome [13] was “inactive” and the outcome [3] was “inactive”. For the same compound, the outcome [4] was “inactive”, the outcome [5] was “inactive” and the outcome [6] was “inactive”.
For CC(C)CCCCCCOC(=O)c1ccccc1C(=O)OCCCCCCC(C)C, the outcome [13] was “inactive”, the outcome [4] was “inactive” and the outcome [14] was “inactive”. For the same compound, the outcome [15] was “inactive”, the outcome [5] was “inactive” and the outcome [6] was “inactive”. The outcome [7] was “inactive”, the outcome [8] was “inactive” and the outcome [9] was “inactive”. For the same compound, the outcome [16] was “inactive”, the outcome [19] was “inactive” and the outcome [11] was “inactive”.
With CC(=[OH+])/C=C(/C)[O-].CC(=[OH+])/C=C(/C)[O-].CC(=[OH+])/C=C(/C)[O-].[Fe] the outcome [2] was “inactive”, the outcome [13] was “inactive” and the outcome [3] was “inactive”. The outcome [4] was “inactive”, the outcome [14] was “inactive” and the outcome [15] was “inactive”. The AC50 [5] was 16.9 µM (active), the outcome [6] was “inactive” and the outcome [7] was “inactive”. For the same compound, the outcome [16] was “inactive”.
In the case of Nc1cccc2ccccc12, the outcome [2] is reported as “inactive”, the outcome [13] is reported as “inactive” and the outcome [4] is reported as “inactive”. The outcome [14] was “inactive”, the AC50 [5] was 77.9 µM (active) and the outcome [6] was “inactive”. The outcome [7] was “inactive”, the AC50 [8] was 12.4 µM (active) and the outcome [9] was “inactive”. The outcome [16] was “inactive” and the outcome [11] was “inactive”.
